Where “and” joins values, the source holds several entries; their conditions need not be identical. Identical values can stand only once. About 83,000 compounds went through this panel and 20% of them were active in at least one assay; those are over-represented in the sample as a whole.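 Step 1: grow cells in 96-well plates. Step 2: add test compound at a single concentration. Step 3: incubate 48 h. Step 4: record percent growth.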 Calls of active or inactive are those of the source. The calls were made as follows: active = growth percent below 10; inactive = the rest.
Assays:
Experiment in all cases: NCI-60 one-dose screen, 48 h (100 = growth as untreated, 0 = no growth, -100 = all killed)
HCT-15 colon = system: HCT-15 colon
HT29 colon = system: HT29 colon
SNB-75 CNS = system: SNB-75 CNS
SNB-19 CNS = system: SNB-19 CNS
U251 CNS = system: U251 CNS
PC-3 prostate = system: PC-3 prostate
SK-MEL-5 melanoma = system: SK-MEL-5 melanoma
UACC-62 melanoma = system: UACC-62 melanoma
LOX IMVI melanoma = system: LOX IMVI melanoma
SK-MEL-28 melanoma = system: SK-MEL-28 melanoma
SK-MEL-2 melanoma = system: SK-MEL-2 melanoma
EKVX NSCLC = system: EKVX NSCLC
SN12C renal = system: SN12C renal
UO-31 renal = system: UO-31 renal
TK-10 renal = conditions: 10 µM unless noted
ACHN renal = system: ACHN renal
CAKI-1 renal = system: CAKI-1 renal
A498 renal = system: A498 renal
CCRF-CEM leukemia = system: CCRF-CEM leukemia
MOLT-4 leukemia = conditions: 10 µM unless noted

Measured: growth

O=C(CN1CCN(c2cc3c(cc2F)c(=O)c(C(=O)O)cn3C2CC2)CC1)Nc1ccc(Cl)cc1
inactive: HCT-15 colon; 10 µM unless noted 83% and 92.3% | HT29 colon; 10 µM unless noted 57.9% and 100% | SNB-75 CNS; 10 µM unless noted 79.7% | SNB-19 CNS; 10 µM unless noted 83.1% and 90.9% | U251 CNS; 10 µM unless noted 44.2% and 102% | PC-3 prostate; 10 µM unless noted 80.1% and 89.1% | SK-MEL-5 melanoma; 10 µM unless noted 71.1% and 83.5% | UACC-62 melanoma; 10 µM unless noted 63.6% and 57.8% | LOX IMVI melanoma; 10 µM unless noted 61.1% and 72.4% | SK-MEL-28 melanoma; 10 µM unless noted 87.1% and 84% | SK-MEL-2 melanoma; 10 µM unless noted 94.8% and 106% | EKVX NSCLC; 10 µM unless noted 93.4% and 92.3% | SN12C renal; 10 µM unless noted 90.1% and 90.6% | TK-10 renal 86.1% and 127% | ACHN renal; 10 µM unless noted 53.2% and 84.4% | CAKI-1 renal; 10 µM unless noted 67.2% and 77.6% | A498 renal; 10 µM unless noted 68.6% and 45.8% | CCRF-CEM leukemia; 10 µM unless noted 77.4% and 92.6% | MOLT-4 leukemia 96.5% and 92.7%
7.15% (active) and 16% (inactive): UO-31 renal; 10 µM unless noted

CC1=C[C@H]2c3c(c(O)c(O)c4oc5cc(O)cc(O)c5c(=O)c34)[C@H](c3cc(O)c(O)c4oc5cc(O)cc(O)c5c(=O)c34)[C@H]2C(C)(C)C1
13.3% (inactive) and -11.3% (active): SNB-19 CNS; 10 µM unless noted
30.1% (inactive) and -5.84% (active): TK-10 renal
14.4% (inactive) and -26.9% (active): PC-3 prostate; 10 µM unless noted
10.3% (inactive) and -22.8% (active): SK-MEL-28 melanoma; 10 µM unless noted
15.4% (inactive) and 3.72% (active): HCT-15 colon; 10 µM unless noted
active: HT29 colon; 10 µM unless noted -1.98% and -20.8% | U251 CNS; 10 µM unless noted 0.997% and -15.3% | SK-MEL-5 melanoma; 10 µM unless noted -84.2% and -98.1% | UACC-62 melanoma; 10 µM unless noted -43.1% and -68.9% | LOX IMVI melanoma; 10 µM unless noted -93.9% and -100% | SK-MEL-2 melanoma; 10 µM unless noted -20% and -41.4% | SN12C renal; 10 µM unless noted 9.13% and -8.98% | UO-31 renal; 10 µM unless noted -5.69% and -75.2% | CAKI-1 renal; 10 µM unless noted -20.5% and -2.78% | A498 renal; 10 µM unless noted -4.52% and -73.5% | CCRF-CEM leukemia; 10 µM unless noted 6.01% and -9.45% | MOLT-4 leukemia 7.66% and -18.8%
24.1% (inactive) and -10.6% (active): SNB-75 CNS; 10 µM unless noted
21.4% (inactive) and -31.9% (active): EKVX NSCLC; 10 µM unless noted
18.1% (inactive) and -7.12% (active): ACHN renal; 10 µM unless noted

CNC(=O)c1cc(Oc2ccc(CC(=O)Nc3cc(C(C)(C)C)nn3C)cc2)ccn1
inactive: HCT-15 colon; 1 µM 92.7% | HCT-15 colon; 10 µM 83.1% | HCT-15 colon; 30 µM 70.5% | HT29 colon; 1 µM 90.7% | HT29 colon; 10 µM 94.1% | HT29 colon; 30 µM 86.5% | SNB-75 CNS; 1 µM 51.3% | SNB-75 CNS; 10 µM 68% | SNB-75 CNS; 30 µM 77.9% | SNB-19 CNS; 1 µM 71.4% | SNB-19 CNS; 10 µM 65.3% | SNB-19 CNS; 30 µM 81.3% | U251 CNS; 1 µM 86% | U251 CNS; 10 µM 84.5% | U251 CNS; 30 µM 90.3% | PC-3 prostate; 1 µM 77.9% | PC-3 prostate; 10 µM 77.1% | PC-3 prostate; 30 µM 85.5% | SK-MEL-5 melanoma; 1 µM 22.8% | SK-MEL-5 melanoma; 10 µM 30.8% | UACC-62 melanoma; 1 µM 62.2% | UACC-62 melanoma; 10 µM 42% | UACC-62 melanoma; 30 µM 56.3% | LOX IMVI melanoma; 1 µM 76.6% | LOX IMVI melanoma; 10 µM 48.9% | LOX IMVI melanoma; 30 µM 56.2% | SK-MEL-28 melanoma; 1 µM 81.7% | SK-MEL-28 melanoma; 10 µM 83.8% | SK-MEL-28 melanoma; 30 µM 89.9% | SK-MEL-2 melanoma; 1 µM 67.9% | SK-MEL-2 melanoma; 10 µM 55.6% | SK-MEL-2 melanoma; 30 µM 78.3% | EKVX NSCLC; 1 µM 73.5% | EKVX NSCLC; 10 µM 62% | EKVX NSCLC; 30 µM 49.2% | SN12C renal; 1 µM 72.8% | SN12C renal; 10 µM 78.6% | SN12C renal; 30 µM 87.1% | UO-31 renal; 1 µM 77.1% | UO-31 renal; 10 µM 93.2% | UO-31 renal; 30 µM 113% | ACHN renal; 1 µM 67.7% | ACHN renal; 10 µM 67.8% | ACHN renal; 30 µM 73.4% | CAKI-1 renal; 1 µM 57.9% | CAKI-1 renal; 10 µM 61.3% | CAKI-1 renal; 30 µM 76.5% | A498 renal; 1 µM 69.3% | A498 renal; 10 µM 31.2% | A498 renal; 30 µM 54.8% | CCRF-CEM leukemia; 1 µM 73.3% | CCRF-CEM leukemia; 10 µM 66.1% | CCRF-CEM leukemia; 30 µM 62.9%

OCCN1CCN(CCO)CC1
inactive: HCT-15 colon; 10 µM unless noted 102% and 101% and 107% | HT29 colon; 10 µM unless noted 108% and 101% and 110% | SNB-75 CNS; 10 µM unless noted 111% and 83.4% and 96.1% | SNB-19 CNS; 10 µM unless noted 99.2% and 113% | U251 CNS; 10 µM unless noted 95.7% and 98% and 105% | PC-3 prostate; 10 µM unless noted 91.7% and 99.9% and 96.2% | SK-MEL-5 melanoma; 10 µM unless noted 102% and 92% and 115% | UACC-62 melanoma; 10 µM unless noted 99.5% and 92.6% and 109% | LOX IMVI melanoma; 10 µM unless noted 92.9% and 93.2% and 111% | SK-MEL-28 melanoma; 10 µM unless noted 33.7% and 104% and 106% | SK-MEL-2 melanoma; 10 µM unless noted 104% and 97.3% and 115% | EKVX NSCLC; 10 µM unless noted 107% and 85.1% and 114% | SN12C renal; 10 µM unless noted 98.1% and 89.2% and 112% | UO-31 renal; 10 µM unless noted 81.9% and 89.7% and 86.7% | TK-10 renal 93.6% and 107% and 108% | ACHN renal; 10 µM unless noted 99.1% and 98% and 104% | CAKI-1 renal; 10 µM unless noted 104% and 81.4% and 120% | A498 renal; 10 µM unless noted 110% and 95.5% and 101% | CCRF-CEM leukemia; 10 µM unless noted 99.5% and 88.4% and 98% | MOLT-4 leukemia 92.9% and 96.2% and 97.8%
